About 1,000 (1.4%) of roughly 69,000 compounds showed an effect of 50% or more. Shown is part of a subset that was picked to be rich in strong results.
Test system: Leishmania donovani
Assay: Leishmania intramacrophage assay
Assay type: functional, organism-based
Design: scale not given: in the data most compounds retested in dose-response had high values

CN(C)C(=O)N1CCOCC2(CCN(c3ccccn3)C2)C1.O=C(O)C(F)(F)F (stereo unspecified)
Percent Effect (30 µM, 30.03 µM): 18.14%

O=S1(=O)c2ccccc2C(O)CN1CCO (stereo unspecified)
Percent Effect (30.3 µM, […]): 5.205%

CCN(CC)c1ccc2ccc(C(=O)O)cn12
Percent Effect (30.3 µM, […]): 18.9%

CCN(CC)c1ccc2ccc(C(=O)N3CCCCO3)cn12.O=C(O)C(F)(F)F
Percent Effect (30.3 µM, […]): 27.79%

Cc1nc(-c2ccc(S(=O)(=O)N3CCOCC3)cc2)co1
Percent Effect (30.3 µM, […]): 23.37%

Cc1nn(C)cc1CN1C[C@@H]2CC[C@H](C1)N(Cc1c(C)noc1C)C2=O
Percent Effect (30.3 µM, […]): 16.01%

CC(=O)N1CCC(c2nc3ccc(NC4CCC4)cn3n2)CC1.O=C(O)C(F)(F)F
Percent Effect (30.3 µM, […]): 40.49%

CCN1CCC(c2nc3ccc(NC4CCC4)cn3n2)CC1.O=C(O)C(F)(F)F
Percent Effect (30.3 µM, […]): 53.52%

CCCN1CCC(c2nc3ccc(-c4cccc(OC)c4)cn3n2)CC1.O=C(O)C(F)(F)F
Percent Effect (30.3 µM, […]): 66.14%

CN1CCC(c2nc3ccc(-c4cccc(F)c4)cn3n2)CC1.O=C(O)C(F)(F)F
Percent Effect (30.3 µM, […]): 56.26%

CCN1CCC(c2nc3ccc(NC(C)C)cn3n2)CC1.O=C(O)C(F)(F)F
Percent Effect (30 µM, 30.03 µM): 14.23%

CCCN1CCC(c2nc3ccc(-c4cccc(F)c4)cn3n2)CC1.O=C(O)C(F)(F)F
Percent Effect (30.3 µM, […]): 49.02%

CCCN1CCC(c2nc3ccc(-c4ccccc4)cn3n2)CC1.O=C(O)C(F)(F)F
Percent Effect (30.3 µM, […]): 22.28%

CCCN1CCC(c2nc3ccc(-c4ccncc4)cn3n2)CC1.O=C(O)C(F)(F)F.O=C(O)C(F)(F)F
Percent Effect (30.3 µM, […]): 22.97%

CN1CCC(c2nc3ccc(-c4ccccc4)cn3n2)CC1.O=C(O)C(F)(F)F
Percent Effect (30.3 µM, […]): 26.64%

Cc1cnn(CC2CN(CC(=O)N3CCc4ccccc43)CCO2)c1 (stereo unspecified)
Percent Effect (30 µM, 30.03 µM): 26.31%

CCCN(C(=O)c1cnns1)C1CCCN(Cc2ccccc2)C1 (stereo unspecified)
Percent Effect (30.3 µM, […]): 15.37%

CCn1c(C)cc(C(=O)NCc2cccc(S(=O)(=O)NC)c2)c1C
Percent Effect (30.3 µM, […]): -2.214%

C[C@@H]1CN(CCC(=O)N(C)Cc2ccccc2)CC[C@@]1(O)C1CCC1
Percent Effect (30.3 µM, […]): -42.91%

CN(Cc1ccccc1)C(=O)CCN1CCC2(CC1)[C@H](O)C[C@@H]2O
Percent Effect (30.3 µM, […]): 16.81%

C[C@@H]1CN(CCC(=O)N(C)Cc2ccccc2)C[C@@]1(O)C1CCC1
Percent Effect (30.3 µM, […]): 54.72%

CC(C)Nc1cccc(CC2CCN(C)C2)n1.O=CO (stereo unspecified)
Percent Effect (30.3 µM, […]): 8.612%

Cc1noc(C)c1CC(=O)NCC(C(C)C)N1CCOCC1 (stereo unspecified)
Percent Effect (30.3 µM, […]): 13.16%

CS(=O)(=O)N1C[C@@H]2CC[C@H](C1)N(C(=O)CCc1ccsc1)C2
Percent Effect (30.3 µM, […]): 42.41%

CC(C)C1SCC(=O)Nc2c1cnn2-c1ccc(Cl)cc1 (stereo unspecified)
Percent Effect (30.3 µM, […]): 63.84%

COc1ccc(-n2ncc3c2NC(=O)CSC3C(C)C)cc1 (stereo unspecified)
Percent Effect (30.3 µM, […]): 23.81%

CC(C)C1SCC(=O)Nc2c1cnn2-c1ccc(F)cc1 (stereo unspecified)
Percent Effect (30.3 µM, […]): -10.63%

Cc1cc(C)c(CNC(=O)N2CCCN(C(=O)C(C)C)CC2)c(C)c1
Percent Effect (30.3 µM, […]): -55.36%

COc1cc(NC2CCS(=O)(=O)C2)ncn1 (stereo unspecified)
Percent Effect (30.3 µM, […]): -35.33%

Cc1nn(C)c(C)c1NC(=O)c1cccc(CN2CCS(=O)(=O)CC2)c1
Percent Effect (30.3 µM, […]): 17.24%

O=C(NCC1CCC1)c1cccc(CN2CCS(=O)(=O)CC2)c1
Percent Effect (30.3 µM, […]): 14.97%

CC(C)(C)NC(=O)c1cccc(CN2CCS(=O)(=O)CC2)c1
Percent Effect (30.3 µM, […]): 61.43%

CN1CCO[C@@H]2CN(S(=O)(=O)c3ccccc3)C[C@@H]2C1.O=C(O)C(F)(F)F
Percent Effect (30.3 µM, […]): 29.49%

OCC1CCCN1c1cc(NCc2ccccn2)ncn1 (stereo unspecified)
Percent Effect (30.3 µM, […]): 50.11%

OCC1CCCN1c1cc(NCCNc2ccccn2)ncn1 (stereo unspecified)
Percent Effect (30 µM, 30.03 µM): 16.04%

OCC1CCCN1c1cc(NCCNc2cccnn2)ncn1 (stereo unspecified)
Percent Effect (30.3 µM, […]): 20.93%

OCC1CCCN1c1cc(NCCc2nccs2)ncn1 (stereo unspecified)
Percent Effect (30.3 µM, […]): 55.11%

OCC1CCCN1c1cc(NCCc2ccccn2)ncn1 (stereo unspecified)
Percent Effect (30.3 µM, […]): 47.66%

OCC1CCCN1c1cc(NCCc2ccsc2)ncn1 (stereo unspecified)
Percent Effect (30.3 µM, […]): -26.43%

NC(=O)[C@@H]1CCCN1C(=O)c1csc(-c2ccc(C(F)(F)F)cc2)n1
Percent Effect (30.3 µM, […]): 24.55%

CNC(=O)c1cc(OC)c(OC)cc1N(C)S(C)(=O)=O
Percent Effect (30.3 µM, […]): -11.85%

COc1ccc(CCCC(=O)NCc2c(C)noc2C)cc1F
Percent Effect (30.3 µM, […]): 0.2518%

Cc1cc(C)cc(C(=O)NCc2ncnn2C)c1
Percent Effect (30.3 µM, […]): -3.252%

COC(=O)CCNC(=O)c1nnn(-c2ccc(F)cc2)c1C1CC1
Percent Effect (30.3 µM, […]): 23.19%

COc1cccc(CNCc2ccccc2Cl)c1O
Percent Effect (30.3 µM, […]): 11.74%

COc1cccc(CNCc2ccc(F)cc2Cl)c1O
Percent Effect (30.3 µM, […]): 50.12%

COc1cccc(CNCc2ccc(F)c(Cl)c2)c1O
Percent Effect (30.3 µM, […]): 3.534%

COCCCC(=O)N(C)c1ccc(F)c(Cl)c1
Percent Effect (30.3 µM, […]): 10.71%

O=c1oc(-c2ccc(F)cc2)nn1CN1CCCCC1
Percent Effect (30 µM): 11.98%

COCCNC(=O)c1sc(Nc2ccc(Cl)cn2)nc1C
Percent Effect (30 µM, 30.03 µM): -6.179%

COCC1CN(c2ccc(C)nn2)Cc2cnn(C)c21.O=C(O)C(F)(F)F.O=C(O)C(F)(F)F (stereo unspecified)
Percent Effect (30.3 µM, […]): 1.62%
